# Bioassay records deposited in PubChem by National Center for Advancing Translational Sciences (NCATS).
# This is a sample that favours compounds with a hit; in the whole collection about 19% have one here.
# IL1B secr inh: inflammasome signaling inhibition, IL-1 beta readout; THP-1 LPS/ATP IL-1B secretion, AlphaLISA, 16 h; active compounds read low; hit rate 4.7% among 360,000; AID 743279; activity change, % at 57.5 µM; in the data active = activity change below about -50%; inconclusive = mostly about -30% to -49%
#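 THP-1 cells pretreated 1 hr with compounds (up to 57.5 uM final), then stimulated with LPS (250 ng/mL final) plus ATP (1.25 mM final); secreted IL-1B measured by AlphaLISA after 16 hr, decreased signal indicating inhibition.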
# DT40 TDP1 CPT: growth inhibition of DT40 Tdp1-/-;hTDP1 cells with camptothecin (screen for TDP1 inhibitors); chicken DT40 Tdp1-/-;hTDP1 cells + 20 nM CPT, ATP luminescence, 48 h; Potency, µM (highest dose often 46.2 µM), inactives show at the highest dose activity change, negative = growth inhibition, actives largely listed as inhibitors; hit rate 12% among 420,000; AID 686979; also: potency is read from the fitted curve at half-maximal effect; nearly all actives have a fitted effect of over 55% in size
#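 Chicken DT40 Tdp1-/- cells stably complemented with human TDP1 were seeded at 400 cells/well in medium containing 20 nM camptothecin, exposed to pin-transferred compounds, and grown at 37 °C for at least 48 hr. Viability was read as ATP luminescence.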
# Giardia kill: kills Giardia lamblia; Giardia lamblia trophozoite viability; activity change, % at 7.66 µM, hits read low; hit rate 0.15% among 340,000; in the data active = activity change below about -80%; inconclusive = between about -30% and that limit;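 also: parasites exposed to compound for two days anaerobically before the ATP read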
#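 Killing of trophozoites was scored by loss of ATP luminescence after a 48 hrs anaerobic exposure to compounds at 37 deg C, using 100 cells per well.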
# DT40 TDP1 no CPT: qHTS for Inhibitors of human tyrosyl-DNA phosphodiesterase 1 (TDP1): qHTS in cells in absence of CPT; Potency, µM (doses to about 46.2 µM), for inactives: at the top dose activity change, negative = growth inhibition, actives largely listed as inhibitors; hit rate 15% among 420,000; DT40 Tdp1-/- hTDP1 cells, no CPT, ATP luminescence, 48 h; also: potency is read from the fitted curve at half-maximal effect; nearly all actives have a fitted effect of over 55% in size
#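 Stably hTDP1-transfected Tdp1-null chicken DT40 cells were treated with library compounds minus camptothecin and grown for at least 48 hr at 37 °C, after which cellular ATP was quantified by luminescence.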
# ELG1 DNA repair: blocks ELG1-dependent DNA repair in HEK293T cells; hit rate 2.3% among 330,000; AID 504467; Potency, µM (highest dose often 46.1 µM), without a hit: top-dose activity change, negative = inhibition, most hits filed as inhibitors; HEK293T ELG1-luciferase reporter, luminescence, 16 h; DNA damage induced by 5-fluorouridine; also: potency is read from the fitted curve at half-maximal effect; nearly all actives have a fitted effect of over 55% in size
#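 Cells (2,000 per well) received 5-fluorouridine plus test compound or DMSO and were incubated 16 hr at 37 °C, 5% CO2. Luciferase activity was read by luminescence 30 min after ONE-Glo addition; signal suppression marked inhibition of damage-induced ELG1 function.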
# TDP1 block: TDP1 (human) enzyme inhibition. hit rate 0.28% among 350,000. Potency, µM (titrated, usually from 130 µM), inactives show at the highest dose activity change, negative = inhibition, hits mostly inhibitors. AID 485290. recombinant TDP1, AlphaScreen DNA substrate cleavage. Q9NUW8; also: potency is read from the fitted curve at half-maximal effect; nearly all actives have a fitted effect of over 40% in size
#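 Recombinant human Tdp1 (E. coli-expressed, 1 nM final) preincubated with compounds 15 min at room temperature, then 5'-biotin/3'-phosphotyrosine-FITC DNA substrate (15 nM final) added for 5 min. AlphaScreen beads (10 ug/ml final) added 10 min; cleavage lowers signal.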
# * hit, by the source's call; i = inactive; u = inconclusive; x = no result given; [ ] = another dose, or the depositor's remark. Unless noted, calls follow the shape of the dose curve; as a rule, active = well fitted curve in the direction sought with a large enough effect; inconclusive = small, poorly fitted or top-dose-only effect, or another doubt; inactive = no such curve, though single readings can be large; an effect the other way counts as inactive or inconclusive. % is scaled to controls: 0 for no effect and ±100 for the full control effect.
SMILES,IL1B secr inh,DT40 TDP1 CPT,Giardia kill,DT40 TDP1 no CPT,ELG1 DNA repair,TDP1 block
CC(C)c1ccc(NC(=S)N2CCN(S(=O)(=O)c3ccccc3)CC2)cc1,-12,-9%,3,-6%,0%,6%
Oc1ccc(N=Nc2ccccc2)o1,-90*,5.8µM*,16,13µM*,17%,x
COc1cc(NC(=O)CSc2nnc3c(n2)[nH]c2ccc(S(=O)(=O)NC(C)C)cc23)cc(OC)c1OC,11,4%,-10,1%,u,-12%
COc1ccc(Cl)cc1C(=O)NNC(=O)COC(=O)CC(NC(C)=O)c1ccccc1 (stereo not given),0,8%,-7,-18%,0%,1%
O=C(/C=C/c1ccccc1)CC(O)(c1ccccc1)C(F)(F)F (stereo not given),-99*,16µM*,-1,11µM*,u,5%
COc1ccc(NC(=O)CN2CCN(c3c(C)cc(C)cc3C)CC2)cc1,-8,-29%,-29,-23%,-11%,x
COc1cccc(CN(C)C(=O)c2cnn(-c3ncc4c(n3)-c3ccccc3CCC4)c2C)c1,x,18µM*,x,23µM*,x,x
COc1ccc(CCC(=O)N2CCN(c3cccc(C)c3C)CC2)cc1,-11,u,-21,u,-15%,0%
COc1ccc(NC(=O)C2CCCN(CCCc3ccccc3)C2)cc1OCC(C)C (stereo not given),-85*,7.3µM*,-10,5.2µM*,-22%,6%
CN1CCN(CCC(=O)N2c3ccccc3Sc3ccc(C(F)(F)F)cc32)CC1,u,u,13,u,-2%,6%
CC(C)(C)c1ccc(C(=O)N2CCC2(C)C(=O)NCc2cccs2)cc1 (stereo not given),0,6.5µM*,x,0.65µM*,x,x
CN1/C(=C\C(=S)NC(=O)c2ccc([N+](=O)[O-])cc2)C(C)(C)c2ccccc21,3,16µM*,-5,23µM*,9%,2%
CCN(C(=O)C1CCC(CNS(=O)(=O)c2cccc3nsnc23)CC1)c1ccccc1 (stereo not given),x,u,x,23µM*,x,8%
O=C(NC1CCCCC1)c1cc([N+](=O)[O-])[nH]n1,14,u,-26,18µM*,3%,0%
Cc1nc(C)c(-c2ccc(SCC(=O)Nc3ccccc3)nn2)s1,i,23µM*,-3,26µM*,u,2%
CC(C)C(NS(C)(=O)=O)c1nnc2n1CCN(Cc1ccc3cccnc3c1)CC2 (stereo not given),x,9%,x,-13%,x,x
CCOC(=O)c1ccc(NC(=O)c2c(N)n(C)c(=O)n(C)c2=O)cc1,-5,-6%,8,-11%,x,x
CCCCCNCc1cccn1C,-5,-15%,0,2%,-5%,5%
Cc1ccc(-c2nn(Cc3ccccc3)cc2C(=O)NCC2CCCO2)cc1 (stereo not given),-4,1%,-3,-16%,-2%,0%
COC(=O)c1ccc(CN2CCC(Oc3ccc(C(=O)N4CCCCC4)cc3)CC2)cc1,9,u,4,u,x,x
OC(c1ccc(Cl)c(F)c1)c1ncc(-c2ccc(Oc3ccccc3)cc2)[nH]1 (stereo not given),u,23µM*,x,u,x,x
COc1ccc(S(=O)(=O)N/N=c2\oc3c(OC)cccc3cc2S(=O)(=O)c2ccc(C)cc2)cc1OC,-54*,-25%,11,-16%,u,2%
COc1ccc(N2CCN(C(=O)c3c(C)oc4ncn(CC(C)C)c(=O)c34)CC2)cc1,x,u,x,u,x,0%
O=C(Nc1ccc(F)c(F)c1)C1CCN(S(=O)(=O)c2cccs2)CC1,u,u,-9,u,u,-3%[56.1 µM]
